From PubChem BioAssay (EPA / NIEHS)
Activity calls are given as the source filed them. The calls were made as follows: active = hit-call score of the fitted dose curve at least 0.9, where 1 is the maximum; inactive = score below 0.9.

Assay: ATG_NFI_CIS: Attagene CIS-FACTORIAL HepG2 Assay for human Nuclear Factor I (NFI) (AID 2282989)
Settings: HepG2 cis-regulatory reporter, NFI response element transcription; actives raise or lower the signal
Protocol: ATG_CIS is a cell-based, multiplexed-readout assay that uses HepG2, a human liver cell line, with measurements taken at 24 hours after chemical dosing in a 24-well plate.ATG_NFI_CIS is one of 52 assay component(s) measured or calculated from the ATG_CIS assay. It is designed to make measurements of mRNA induction, a form of inducible reporter, as detected with fluorescence intensity signals by Reverse transcription polymerase chain reaction (RT-PCR) and Capillary electrophoresis technology.Data from the assay component ATG_NFI_CIS was analyzed into 1 assay endpoint. This assay endpoint, ATG_NFI_CIS, was analyzed with bidirectional fitting relative to DMSO as the negative control and baseline of activity. Using a type of inducible reporter, measures of mRNA for gain or loss-of-signal activity can be used to understand the reporter gene at the transcription factor-level as they relate to the gene NFIA. Furthermore, this assay endpoint can be referred to as a primary readout, because this assay has produced multiple assay endpoints where this one serves a reporter gene function. To generalize the intended target to other relatable targets, this assay endpoint is annotated to the dna binding intended target family, where the subfamily is nuclear factor I.
Human liver HepG2 cells are transiently transfected with multiple reporter transcription units (MRTUs) in 6-well plates using FuGene 6 reagent (Roche; 3 ml FuGene/1 mg DNA). The MRTU constructs are regulated by a cis-regulating element (promoter). […] A major difference between the CIS and TRANS system is that in CIS activities of endogenous TFs are measured, whereas the TRANS assay evaluates changes in activities of exogenous, chimeric NR-Gal4 proteins. […] At the end of 24 hour incubation, total RNA was isolated using TriZol reagent (Invitrogen). The isolated RNA is then reverse-transcribed using oligo(dT) primer and Mo-MLV reverse transcriptase (Invitrogen) with DNAse I (Ambion) treatment for 30 min. The one-tenth of the produced cDNA was amplified by PCR using Taq DNA polymerase (Invitrogen) and two reporter sequence-specific primers. The PCR products were fluorescently labeled by primer extension with 6-arboxyfluorescein (6-FAM) 5'-labeled reporter sequence-specific primer (2 min at 95 C, 20 s at 68 C and 10 min at 72 C) and these products were digested with 5U of HpaI (New England Biolabs) for 2h at 37 C. The fragments were purified using Qiaquick PCR columns (Qiagen), analyzed on an ABI 3130xL genetic analyzer (Applied Biosystems) with peak positions identified by using a set of X-rhodamine (ROX)-labeled MapMarker1000 molecular weight standards (BioVentures). The raw capillary electrophoresis data was processed using Attagraph software (Attagene).

outcome, inactive:
O=C1NC(=O)[C@@H]2CC=CC[C@H]12
CC(=O)OC(C)(C)Cc1ccccc1
CN1CCCC1
CCc1cc(C(N)=S)ccn1
CCCCCCCCCC/C=C/C1CC(=O)OC1=O (stereo not given)
CC/C=C\CCCCCO
CCC(C)NC(N)=O (stereo not given)
CCC(C)=NO
CCCCNC(N)=O
CCO[Si](OCC)(OCC)c1ccccc1
NC(N)=Nc1nc(CSCCC(N)=NS(N)(=O)=O)cs1
CCCCCC1CCCC(=O)O1 (stereo not given)
COC(=O)/C=C\C(=O)OC
C=C(C)C(=O)OCC1CCCO1 (stereo not given)
O=C(O)/C=C\C(=O)O
CCCc1c(OCCCCc2nn[nH]n2)ccc(C(C)=O)c1O
Sc1nc2ccccc2s1
C=C(C)C(=O)OCCCCCC
O=C(O)/C=C/C(=O)O
CO[Si](CCCNCCN)(OC)OC
O=C1NC(=O)C2CC=CCC12 (stereo not given)
Brc1ccc(Oc2ccc(Br)cc2)cc1
CC1=C(CC=O)C(C)(C)CCC1
CC[N+](CC)(CC(=O)Nc1c(C)cccc1C)Cc1ccccc1 (tested in a mixture with another compound)
Oc1ccc(Oc2ccccc2)cc1
CCCCCCCCCCCCCCCCCC[N+](C)(C)C
CC(=O)c1nccs1
CC/C=C\CCO
C[Si](C)(C)O[Si](C)(C)O[Si](C)(C)C
O=C(O)c1cc(Cl)cc(Cl)c1O
OCCOCCOCCOCCOCCO
CCCCCCCC#N
CCCCCCC1CCCC(=O)O1 (stereo not given)
CCC(C)C1N=C(C)C(C)S1 (stereo not given)
CN(C)CCC(c1ccc(Cl)cc1)c1ccccn1 (stereo not given)
O=C1CCCCCCCCCCCCCC1
CC=CC(=O)O
O=[N+]([O-])c1ccc2nc[nH]c2c1
C=CCOCC(CC)(CO)COCC=C
CCCC(=O)OC/C=C(\C)CCC=C(C)C
